RTF Ca sens inh: cardiac RTF calcium desensitization; P19429+P45379; IANBD-labeled cardiac RTF, Ca2+ fluorescence; inhibition, % at 7.15 µM; 340,000 tested, 0.12% active; AID 493244;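 active = inhibition above the mean inhibition of all tested compounds plus 3 SD, cut at about 17% in these data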;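 also: assay run at fixed EC70 calcium of 1.6 mM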
CRFR2-BP ag: agonists of human CRF-binding protein/CRF-R2 receptor complex | HEK293 CRF-R2/CRF-BP, calcium dye fluorescence (FLIPR); percent of saturating CRF peptide response | activation, % at 13.2 µM | 350,000 tested, 0.46% active | AID 588473;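 active = activation of at least 50%, plus an integration ratio under a set limit after plate pattern correction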;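 also: plate controls were neutral control wells without compound for no effect and CRF at EC100 for full effect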
RTF Ca sens act: increases calcium sensitivity of human cardiac regulated thin filaments. P19429+P45379. IANBD-labeled TnC RTF fluorescence at EC20 calcium; 0% EC20 calcium, 100% full calcium. activation, % at 7.2 µM. 340,000 tested, 0.24% active;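 active = activation above the mean over all tested compounds plus 3 SD, cut at about 30% in these data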;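 also: rise in fluorescence read as greater calcium sensitivity of cardiac thin filaments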
CRFBP-R2 block: antagonists of CRF-binding protein/CRF-R2 receptor complex. inhibition, % at 11.8 µM. 350,000 tested, 0.59% active. HEK293 CRF-R2/CRF-BP, CRF-induced calcium fluorescence;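 active = inhibition of the ligand-induced calcium signal above about 50% at the single tested concentration, limit read from the data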
* marks the source's active call; other numbers are inactive results; i = inactive; . = not tested or not shown; + = active, no number. Sampled rows, rich in hits. Any-hit rate of the full collection: about 1.3%.

SMILES	RTF Ca sens inh	CRFR2-BP ag	RTF Ca sens act	CRFBP-R2 block
CC1(C)CC(=O)C2=C(C1)N(Cc1ccco1)C(=O)C2(O)C(F)(F)F (stereo not given)	-1	-1	1	94*
CC(=O)Nc1ccc(N=Cc2nc(-c3ccc(C)cc3)oc2O)cc1	-12	3	38*	-7
CCn1c(=N)n(CC(O)c2ccco2)c2ccccc21 (stereo not given)	3	4	4	-5
CCOc1ccc(S(=O)(=O)Nc2nc3ccccc3nc2Nc2ccc(N3CCOCC3)cc2)cc1	-27	77*	6	-26
O=C(NCC1(c2ccccc2)CCOCC1)c1cccs1	-3	0	-1	8
Cc1nc(Cl)c2c(n1)NC1=C(O2)C(=O)CCC1	-75	26	47*	-13
CC1CCN(S(=O)(=O)c2ccc3c(c2)N(CC(=O)NCCN2C(C)CCCC2C)C(=O)CS3)CC1 (stereo not given)	-11	-1	3	-4
Cc1cccc2cc(/C=N/NC(=O)c3ccccc3O)c(Cl)nc12	-19	55*	10	9
CSCCC(NC(=O)c1cccc(C)c1)C(=O)NNC(=O)c1cccs1 (stereo not given)	-2	0	-5	66*
O=c1cc(C(F)(F)F)[nH]c2ccc(OC(F)(F)F)cc12	.	50	.	69*
Nc1ccc2c3c(cccc13)-c1ccccc1-2	-416	197*	359*	-216
O=C(c1ccc2c(c1)OCO2)C1CCCN(Cc2cc(F)ccc2-n2cccn2)C1 (stereo not given)	-2	56*	0	-50
O=C1CCC(C(=O)Nc2ccccc2N2CCCC2)=NN1	-5	1	-13	-1
Cc1cc(=O)oc2c1ccc1oc(/C(=N/O)c3ccccc3)c(C)c12	-10	-1	9	118*
COc1ccc(-n2nc3c(N4CCC(C(=O)NCc5ccco5)CC4)nnc(C)c3c2C)cc1	-2	-3	30*	15
NC(=NCc1ccccc1)c1cccc([N+](=O)[O-])c1	2	2	-1	1
O=C1C(=Cc2ccco2)CCCC1=Cc1ccco1	-19	6	18	9
Nc1nn2c(-c3ccccc3)cc(=O)[nH]c2c1N=Nc1ccc(O)cc1	-2	97*	-2	-105
O=C(CCC(=O)N(CC(=O)NC1CCCC1)Cc1cccs1)Nc1nccs1	-7	1	-2	-9
COc1ccc(NC(=O)CSc2nc(O)cc(=O)n2-c2ccccc2OC)cc1	-6	-1	-1	0
CCOc1cc(C(N)=O)cc(Br)c1OCc1ccccc1	-10	-2	0	11
COC(=O)CN1C(c2ccc(Cl)cc2)=Nc2ccc(Cl)cc2C1c1ccccc1 (stereo not given)	-13	-2	8	65*
O=C(NCCCN1CCc2ccccc2C1)Nc1ccc(Br)cc1	-16	10	4	-35
CN1CCN(C2CCCCC2NS(=O)(=O)c2ccccc2)CC1 (stereo not given)	-2	4	-5	-1
N#Cc1c(-c2ccccc2)cc(-c2ccccc2)nc1SCC(=O)NCC(=O)O	-8	72*	0	-13
SMILES	RTF Ca sens inh	CRFR2-BP ag	RTF Ca sens act	CRFBP-R2 block
COc1ccc(-c2noc(C(=O)NCc3ccc(F)cc3)n2)cc1OC	-5	0	-1	60*
CC1CCN(C(=O)C2CCN(S(=O)(=O)c3cccnc3)CC2)CC1	-6	-2	1	75*
O=C(C1CCN(S(=O)(=O)c2cccnc2)CC1)N1CCCCC1	1	-1	-1	-7
Cc1ccc(C(=O)NCCN(C)C)c(C)c1	-8	-1	7	1
COc1ccc2noc3c2c1C(=O)c1ccccc1-3	i	169*	+	-115
CCC(C(=O)O)n1c2ccccc2c2cn[nH]c(=O)c21 (stereo not given)	-5	9	-1	21
CCOC(=O)c1ccc(N2C(=O)c3cccc4c(C(=O)O)ccc(c34)C2=O)cc1	2	1	-3	-9
CC(C)(C)CC(=O)Nc1nnc(C(F)(F)F)s1	-4	5	-2	-32
CCn1c(=O)c2c(n3c(=S)[nH]nc13)-c1ccccc1CC21CCCCC1	-2	0	3	-23
CCc1ccc(NC(=O)c2cc(C)no2)cc1	-3	0	-1	-2
Cc1ccccc1C(=O)Nc1ccc2c(C#N)c3nc4ccccc4nc3n2c1	-3	84*	9	-38

Compound activity as filed in PubChem BioAssay.
